Results published in PubChem BioAssay (NCATS).
Several values for one entry are separate records, joined by “and”; a condition that tells them apart may be missing. Equal values may be shown once. Results filed as inconclusive are left out. Activity calls are given as the source filed them. Unless noted, calls come from the whole dose curve.

Assays:
[1] = biological target: Peroxisome proliferator-activated receptor delta (Homo sapiens) (UniProt Q03181); assay: qHTS assay for small molecule agonists of peroxisome proliferator-activated receptor delta signaling (AID 588534);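 note: 0% = DMSO basal wells and 100% = positive control agonist at 10 µM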
Chain of Peroxisome proliferator-activated receptor delta (Homo sapiens) (Q03181 whole entry, looked up): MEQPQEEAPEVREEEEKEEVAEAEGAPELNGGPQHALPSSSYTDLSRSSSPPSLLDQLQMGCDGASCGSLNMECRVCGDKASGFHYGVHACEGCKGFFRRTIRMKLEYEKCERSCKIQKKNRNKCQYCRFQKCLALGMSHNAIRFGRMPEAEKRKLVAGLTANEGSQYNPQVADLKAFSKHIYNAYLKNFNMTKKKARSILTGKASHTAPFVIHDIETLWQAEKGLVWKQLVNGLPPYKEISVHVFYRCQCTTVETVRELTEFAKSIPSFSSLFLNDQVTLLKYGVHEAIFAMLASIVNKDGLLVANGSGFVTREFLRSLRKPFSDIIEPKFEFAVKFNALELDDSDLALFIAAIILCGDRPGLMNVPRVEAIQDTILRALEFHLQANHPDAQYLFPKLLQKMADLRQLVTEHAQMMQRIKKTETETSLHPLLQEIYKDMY
Summary of the method: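 Titration series tested in agonist mode on beta-lactamase reporter cells; 18 hrs at 37 C after a 5 hr pre-incubation. Readout: CCF4 fluorescence, 2 hrs RT. Hill equation gives EC50 and maximal response.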

[2] = biological target: Thyroid hormone receptor beta (Homo sapiens) (UniProt P10828); assay: qHTS assay for small molecule agonists of thyroid hormone receptor beta signaling (AID 588545)
Chain of Thyroid hormone receptor beta (Homo sapiens) (P10828 whole entry, looked up): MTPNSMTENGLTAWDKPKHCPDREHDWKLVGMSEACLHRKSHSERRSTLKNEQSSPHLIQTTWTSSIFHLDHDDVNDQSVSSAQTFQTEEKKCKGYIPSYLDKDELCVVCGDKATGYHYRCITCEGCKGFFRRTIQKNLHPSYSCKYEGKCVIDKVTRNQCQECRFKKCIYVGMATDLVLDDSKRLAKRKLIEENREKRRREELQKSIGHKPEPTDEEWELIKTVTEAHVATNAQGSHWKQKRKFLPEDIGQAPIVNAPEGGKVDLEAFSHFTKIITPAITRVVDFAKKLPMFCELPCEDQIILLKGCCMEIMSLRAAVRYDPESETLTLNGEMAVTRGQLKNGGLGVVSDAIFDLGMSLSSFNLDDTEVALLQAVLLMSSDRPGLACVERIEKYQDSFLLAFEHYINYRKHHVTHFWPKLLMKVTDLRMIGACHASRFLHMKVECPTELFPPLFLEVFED
Summary of the method: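 Agonist-mode beta-lactamase reporter assay, HEK 293 cells, 2% charcoal/dextran FBS; cells plated 4 hrs, compound 18 hrs at 37 C, CCF4 2 hrs RT. Normalized to 10 nM T3 (100%) and DMSO (0%); Hill fit gives EC50, efficacy.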

[3] = qHTS assay for small molecule agonists of the antioxidant response element (ARE) signaling pathway (AID 651741; active = well fitted activation curve with a large enough effect in the signal ratio; the % refers to the signal ratio; note: % of control where 0% means no effect)
Summary of the method: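 Beta-lactamase reporter expression driven by the antioxidant response element in HepG2 cells was detected by fluorescence with LiveBLAzer B/G FRET substrate (2 h, room temperature) following 16 h compound treatment at 37 C.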

[4] = Primary qHTS for inhibitors of SARS-S pseudo-typed particle cell entry (AID 1479145); details: outcome: dose series up to 57.1 µM unless noted; note: nearly all actives have a fitted effect of over 45% in size; for activity change, negative = inhibition: % is set by controls: 0 for no effect and ±100 for the full control effect
[5] = Primary qHTS for Huh7 cytotoxicity: counterscreen for inhibitors of MERS-S pseudotyped particle cell entry (AID 1479147); details: outcome: dose series up to 57.1 µM unless noted
[6] = Primary qHTS for inhibitors of MERS-S pseudo-typed particle cell entry (AID 1479149); details: outcome: dose series up to 57.1 µM unless noted; note: nearly all actives have a fitted effect of over 60% in size
[7] = Primary qHTS for Vero E6 cytotoxicity: counterscreen for inhibitors of SARS-S pseudo-typed particle cell entry (AID 1479150); details: outcome: dose series up to 57.1 µM unless noted
[8] = Cytotoxicity counterscreen for inhibitors of SARS-CoV-2 cell entry (AID 1645845); details: outcome: dose series up to 57.1 µM unless noted; note: nearly all actives have a fitted effect of over 50% in size
Summary of the method: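 After a 15 min room-temperature ATPLite 1step step, luminescence reflected ATP remaining in HEK293-ACE2 cells exposed to compound for 1 h plus 48 h at 37 C, with percent activity set by cell and no-cell controls.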

[9] = Primary qHTS to identify inhibitors of SARS-CoV-2 cell entry (AID 1645846); details: SARS-CoV-2 pseudovirus cell entry assay, luminescence; activity change, negative = inhibition: at 57.1 µM (top of the series) unless noted; note: nearly all actives have a fitted effect of over 45% in size
Summary of the method: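 Using luciferase-reporting pseudoviruses carrying Wuhan-Hu-1 spike, the screen tracks entry into stably ACE2-expressing cells over 48 hr. Activity is expressed relative to spike particles versus particles lacking any fusion protein.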

[10] = biological target: Glutathione peroxidase 1 (Homo sapiens) (UniProt P07203); assay: Primary qHTS Assay for Inhibitors of Recombinant Selenoprotein Glutathione Peroxidase 1 (GPX1) (AID 1845191; active = well fitted curve in the direction sought with a large enough effect; an effect the other way counts as inactive or inconclusive; note: nearly all actives have a fitted effect of over 65% in size; for activity, negative = inhibition: % is set by controls: 0 for no effect and ±100 for the full control effect)
Chain of Glutathione peroxidase 1 (Homo sapiens) (P07203 whole entry, looked up): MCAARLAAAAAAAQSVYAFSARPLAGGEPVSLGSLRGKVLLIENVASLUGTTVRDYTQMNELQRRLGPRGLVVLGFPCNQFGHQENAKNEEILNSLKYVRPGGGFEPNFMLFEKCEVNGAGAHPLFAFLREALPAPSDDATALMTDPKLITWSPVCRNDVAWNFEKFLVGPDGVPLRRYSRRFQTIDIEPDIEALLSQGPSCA
Summary of the method: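 GPX1 10 nM, GR 100 nM, GSH 1 mM, NADPH 0.5 mM, CHP 0.5 mM (final). 30-min cpd preincubation, RT. Ex340/Em450 read t=0, t=15 min.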

[11] = biological target: Phospholipid hydroperoxide glutathione peroxidase GPX4 (Homo sapiens) (UniProt P36969); assay: Primary qHTS Assay for Inhibitors of Recombinant Selenoprotein Glutathione Peroxidase 4 (GPX4) (AID 1845192; active = well fitted curve in the direction sought with a large enough effect; an effect the other way counts as inactive or inconclusive; note: nearly all actives have a fitted effect of over 65% in size; for activity change, negative = inhibition: % is set by controls: 0 for no effect and ±100 for the full control effect)
Chain of Phospholipid hydroperoxide glutathione peroxidase GPX4 (Homo sapiens) (P36969 whole entry, looked up): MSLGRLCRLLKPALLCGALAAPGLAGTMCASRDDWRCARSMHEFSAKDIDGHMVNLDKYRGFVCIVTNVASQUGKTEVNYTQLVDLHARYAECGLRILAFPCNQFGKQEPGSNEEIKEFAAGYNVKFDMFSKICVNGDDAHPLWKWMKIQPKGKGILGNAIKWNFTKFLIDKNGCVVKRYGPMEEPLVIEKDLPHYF
Summary of the method: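 qHTS, GR-coupled: GPX4 200 nM + cpd 30 min RT → GSH 1 mM, NADPH 0.5 mM, GR 100 nM → CHP 0.5 mM start; fluor 340/450 at t0 and t15 min; no-enzyme wells as control.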

[12] = KB-8-5-11 P-gp reporter qHTS against the NCATS DSHEA and TCM libraries (AID 1919977; active = well fitted curve in the direction sought with a large enough effect; an effect the other way counts as inactive or inconclusive; note: 0% is about no effect)
Summary of the method: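 Viability of drug-resistant KB-8-5-11 cells is measured by CellTiter-Glo luminescence following roughly 72 h treatment at 37C. Substances were titrated, with bortezomib as intraplate control.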

[13] = biological target: Alpha-galactosidase (Coffea arabica) (UniProt Q42656); assay: Counterscreen for Glucocerebrosidase Inhibitors: qHTS Assay for Coffee Bean alpha-Galactosidase at pH 4.5 (AID 957; active = well fitted curve in the direction sought with a large enough effect; an effect the other way counts as inactive or inconclusive;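 note: plate controls were enzyme alone for no effect and no enzyme for full effect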)
Chain of Alpha-galactosidase (Coffea arabica) (Q42656 whole entry, looked up): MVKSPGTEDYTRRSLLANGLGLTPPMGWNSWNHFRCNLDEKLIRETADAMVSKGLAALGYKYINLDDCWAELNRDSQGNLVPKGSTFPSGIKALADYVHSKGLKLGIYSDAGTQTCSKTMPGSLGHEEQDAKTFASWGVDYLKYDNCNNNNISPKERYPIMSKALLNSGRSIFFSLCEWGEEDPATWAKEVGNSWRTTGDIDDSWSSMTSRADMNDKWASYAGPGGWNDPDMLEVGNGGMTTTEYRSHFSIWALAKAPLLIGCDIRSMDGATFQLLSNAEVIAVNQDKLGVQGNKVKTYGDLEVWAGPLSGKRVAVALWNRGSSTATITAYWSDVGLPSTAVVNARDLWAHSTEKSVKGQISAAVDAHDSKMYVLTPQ
Summary of the method: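 Fluorogenic read-out: 4-methylumbelliferone at Ex 365/Em 440 nm after NaOH/glycine stop (pH 10). Enzyme 2 nM, 4-MU-alpha-galactoside 80 uM, citrate buffer pH 4.5, 20 min RT; normalized to no-enzyme and enzyme controls.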

[14] = biological target: Alpha-galactosidase (Coffea arabica) (UniProt Q42656); assay: Counterscreen for Glucocerebrosidase Inhibitors: qHTS Assay for Coffee Bean alpha-Galactosidase at pH 5.9 (AID 998; active = well fitted curve in the direction sought with a large enough effect; an effect the other way counts as inactive or inconclusive;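 note: plate controls were uninhibited enzyme for no effect and no-enzyme basal signal for full effect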)
Summary of the method: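 In 50 mM citric acid pH 5.9 with 0.005% Tween-20, coffee bean enzyme hydrolyses 80 uM 4-MU alpha-D-galactopyranoside over 20 min at RT. Activity is normalized to controls; AC50 comes from Hill-modelled concentration-response data.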

[15] = Validation screen for inhibitors of Lassa infection (AID 463096); note: % is set by controls: 0 for no effect and ±100 for the full control effect
[16] = biological target: Vitamin D3 receptor (Homo sapiens) (UniProt P11473); assay: qHTS assay for small molecule agonists of vitamin D receptor signaling (AID 588543);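 note: 0% = DMSO basal and 100% = reference agonist control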
Chain of Vitamin D3 receptor (Homo sapiens) (P11473 whole entry, looked up): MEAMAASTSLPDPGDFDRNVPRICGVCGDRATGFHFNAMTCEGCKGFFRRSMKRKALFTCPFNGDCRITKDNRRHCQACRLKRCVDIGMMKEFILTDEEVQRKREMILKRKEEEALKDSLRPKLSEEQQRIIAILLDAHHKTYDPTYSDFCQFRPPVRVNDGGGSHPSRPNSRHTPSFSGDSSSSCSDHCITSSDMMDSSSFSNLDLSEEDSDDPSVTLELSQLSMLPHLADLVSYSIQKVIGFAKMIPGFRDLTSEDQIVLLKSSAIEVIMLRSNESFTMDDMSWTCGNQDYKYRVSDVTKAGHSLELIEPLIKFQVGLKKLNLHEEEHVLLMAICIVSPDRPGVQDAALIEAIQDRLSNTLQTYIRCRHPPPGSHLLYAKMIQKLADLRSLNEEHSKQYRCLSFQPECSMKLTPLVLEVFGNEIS
Summary of the method: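 Measured: β-lactamase reporter activity (CCF4, 405 nm excitation, 460/530 nm emission) in HEK293T VDR-UAS-bla cells after 16 h compound exposure at 37 °C. Normalization against 50 nM 1α,25-dihydroxyvitamin D3 and DMSO; Hill-fit EC50.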

[17] = qHTS assay for small molecule agonists of retinoid X receptor alpha signaling (AID 588544); details: HEK293T RXRa-UAS-bla, beta-lactamase reporter, 18 h; 530 nm emission;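 for activation: 0% = DMSO basal wells and 100% = reference agonist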
[18] = biological target: Retinoic acid receptor RXR-alpha (Homo sapiens) (UniProt P19793); assay: as above
Chain of Retinoic acid receptor RXR-alpha (Homo sapiens) (P19793 whole entry, looked up): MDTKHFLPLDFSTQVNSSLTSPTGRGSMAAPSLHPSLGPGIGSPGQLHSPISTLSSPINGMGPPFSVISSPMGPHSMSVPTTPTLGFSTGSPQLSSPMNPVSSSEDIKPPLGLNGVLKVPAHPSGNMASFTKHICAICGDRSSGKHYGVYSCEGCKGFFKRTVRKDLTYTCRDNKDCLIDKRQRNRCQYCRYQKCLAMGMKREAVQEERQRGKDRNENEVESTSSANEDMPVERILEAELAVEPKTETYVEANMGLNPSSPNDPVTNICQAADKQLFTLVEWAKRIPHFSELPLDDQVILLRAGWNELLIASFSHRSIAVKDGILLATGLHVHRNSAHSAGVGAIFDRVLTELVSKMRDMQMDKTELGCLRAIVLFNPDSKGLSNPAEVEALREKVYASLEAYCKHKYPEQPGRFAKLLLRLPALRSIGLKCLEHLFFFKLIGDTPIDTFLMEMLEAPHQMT

[19] = biological target: Luciferin 4-monooxygenase (Photinus pyralis) (UniProt P08659); assay: Biochemical firefly luciferase enzyme assay for NPC (AID 624030; active = well fitted curve in the direction sought with a large enough effect; an effect the other way counts as inactive or inconclusive;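 note: purified P. pyralis luciferase at 10 nM with luciferin and ATP substrate; 0% = DMSO and -100% = full luciferase inhibition by PTC124 control; nearly all actives have a fitted effect of over 70% in size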)
Chain of Luciferin 4-monooxygenase (Photinus pyralis) (P08659 whole entry, looked up): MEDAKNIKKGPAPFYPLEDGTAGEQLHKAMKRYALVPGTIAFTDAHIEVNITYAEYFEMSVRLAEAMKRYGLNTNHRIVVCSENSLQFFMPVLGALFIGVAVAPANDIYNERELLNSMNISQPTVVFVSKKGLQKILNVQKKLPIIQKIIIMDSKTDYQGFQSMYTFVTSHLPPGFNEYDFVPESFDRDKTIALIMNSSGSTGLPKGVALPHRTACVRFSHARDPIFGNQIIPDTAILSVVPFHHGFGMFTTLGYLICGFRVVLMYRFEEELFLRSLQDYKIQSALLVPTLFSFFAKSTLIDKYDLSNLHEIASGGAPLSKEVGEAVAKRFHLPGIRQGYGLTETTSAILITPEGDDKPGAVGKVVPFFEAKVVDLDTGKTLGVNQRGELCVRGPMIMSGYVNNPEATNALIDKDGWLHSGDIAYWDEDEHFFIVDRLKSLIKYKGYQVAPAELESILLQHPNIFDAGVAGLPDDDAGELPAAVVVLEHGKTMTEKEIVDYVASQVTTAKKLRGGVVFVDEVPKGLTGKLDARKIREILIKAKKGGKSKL
Summary of the method: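 Counter-screen for direct inhibition of the luciferase enzyme by approved-drug library compounds, run at 10 nM enzyme in 50 mM Tris acetate (final). Luminescence was read within 5 min of enzyme-buffer addition and normalized to PTC124 versus DMSO (0%).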

C=Cc1ccccc1
-16.9%: activity change, negative = inhibition [9]
inactive: outcome [1] | outcome [2] | Potency [3] | Potency [4] | Potency [5] | Potency [6] | Potency [7] | Potency [8]

C/C=C/C=C/C(=O)O
inactive: outcome [1] | Potency [4] | Potency [5] | Potency [6] | Potency [7] | Potency [8]

CC[C@H]1C2C[C@H]3[C@@H]4N(C)c5ccccc5[C@@]45C[C@H](C2[C@H]5O)N3[C@@H]1O (some centres not stated)
inactive: Potency [4] | Potency [5] | Potency [6] | Potency [7] | Potency [8] | Potency [10] | Potency [11]

CC(C)=CCCC(C)=CCCC(C)=CCCC=C(C)CCC=C(C)CCC=C(C)C
inactive: Potency [4] | Potency [5] | Potency [6] | Potency [7] | Potency [8] | Potency [12]
-5.81%: activity change, negative = inhibition [9]

C[N+]1([O-])[C@H]2CC(OC(=O)C(CO)c3ccccc3)C[C@H]1[C@H]1O[C@H]12 (some centres not stated)
inactive: Potency [4] | Potency [5] | Potency [6] | Potency [7] | Potency [8] | Potency [10] | Potency [11]

CC1(C)S[C@@H]2[C@H](N)C(=O)N2[C@@H]1C(=O)O
inactive: outcome [4] inactive [at 5.34 µM] | outcome [5] inactive [at 5.34 µM] | outcome [6] inactive [at 5.34 µM] | outcome [7] inactive [at 5.34 µM] | outcome [8] inactive [at 5.25 µM] | outcome [9] inactive [at 5.25 µM] | activity, negative = inhibition [10] 1.27% [at 4.49 µM] | outcome [11] inactive [at 4.52 µM]

C[C@@](Cc1ccc(O)c(O)c1)(NN)C(=O)O
inactive: outcome [13] | outcome [14] | Potency [15] | Potency [4] | Potency [5] | Potency [6] | Potency [7] | Potency [8] | Potency [9]

CC(=O)[C@@]1(O)CC[C@H]2[C@@H]3CCC4=CC(=O)CC[C@@H]4[C@H]3CC[C@@]21C
inactive: Potency [4] | Potency [5] | Potency [6] | Potency [7] | Potency [8] | Potency [10] | Potency [11]

CC1(C)C(C=C(Cl)Cl)C1C(=O)OCc1cccc(Oc2ccccc2)c1 (configuration not stated)
-7.32% and -8.4%: max response [17]
inactive: outcome [1] | outcome [16] | Potency [18] | outcome [2] | Potency [19] | Potency [3] | Potency [4] | Potency [5] | Potency [6] | Potency [7] | Potency [8]
